These results are taken from ChEMBL document CHEMBL3988442, “University of Dundee, Small-Polar-MMV Screening Library” (2021).

One experiment has as its target T1, Tyrosyl-tRNA synthetase, putative (Trypanosoma cruzi (strain CL Brener)) (UniProt Q4DSP6).
T1 sequence (whole entry): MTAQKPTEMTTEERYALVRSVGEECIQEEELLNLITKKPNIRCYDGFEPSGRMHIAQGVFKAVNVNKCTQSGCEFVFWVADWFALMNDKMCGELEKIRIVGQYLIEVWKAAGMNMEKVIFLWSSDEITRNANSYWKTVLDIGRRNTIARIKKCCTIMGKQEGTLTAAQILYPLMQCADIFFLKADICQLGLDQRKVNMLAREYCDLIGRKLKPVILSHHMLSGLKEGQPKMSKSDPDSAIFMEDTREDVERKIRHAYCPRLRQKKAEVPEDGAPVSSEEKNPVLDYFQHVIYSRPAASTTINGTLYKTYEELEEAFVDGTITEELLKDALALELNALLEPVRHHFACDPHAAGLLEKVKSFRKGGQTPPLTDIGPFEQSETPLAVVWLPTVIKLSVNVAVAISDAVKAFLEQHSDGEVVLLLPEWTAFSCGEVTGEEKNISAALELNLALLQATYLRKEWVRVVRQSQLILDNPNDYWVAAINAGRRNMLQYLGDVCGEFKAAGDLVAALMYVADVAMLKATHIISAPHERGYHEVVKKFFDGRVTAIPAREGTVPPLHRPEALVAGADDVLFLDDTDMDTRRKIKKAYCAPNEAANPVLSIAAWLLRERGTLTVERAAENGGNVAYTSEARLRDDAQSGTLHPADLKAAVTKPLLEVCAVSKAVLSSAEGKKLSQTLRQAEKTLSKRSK
Put plainly: Trypanosoma cruzi tyrosyl tRNA synthetase (TcYRS) SOP. More on the design: scale not given: direction of the effect not stated beside the values. Type of experiment: functional. The following applies: 30 µM.
As for `Cc1nc(C2CCCN2CC(=O)N(Cc2ccsc2)C2CC2)no1` (stereo not drawn), the Percent Effect is 18.3%.
The same measure, in the same setting: to `CC(C)S(=O)(=O)N1CCC(c2cc3n(n2)[C@@H](C(F)(F)F)C[C@@H](C)N3)C1` (stereo partly drawn) belongs 6.41%.
With `O=C(CSCC1CC1)N1CCCC(c2nccn2Cc2ccncc2)C1` (stereo not drawn), the Percent Effect worked out at 10.3%.
Same read-out and setting: to `CC(=O)N1CCCN(c2nccc(-c3cn(C)nc3C)n2)CC1` belongs 8.64%; to `COc1ccc(C2CCCN2S(=O)(=O)N(C)CC(C)C)cc1` (stereo not drawn), -10.3%.
Turning to `Cc1cccc2[nH]c(C3CCN(C(=O)c4ccnn4C)CC3)nc12`, the Percent Effect worked out at 13.6%.
On the same count and under the same terms, with `Cc1nc(CN2CCc3nn(C(C)C)c(=O)cc3C2)oc1C` the figure was -8.64%; with `COc1cc(CNC(=O)NCc2c(C)cc(C)[nH]c2=O)ccc1C`, 12.2%; with `Fc1cccc(-c2nc(CN3CCOC(Cn4cccn4)C3)co2)c1` (stereo not drawn), 6.17%.
Same read-out and setting: with `O=C([C@@H]1CC[C@@H]2[C@@H](CCN2Cc2ccoc2)O1)N1CCCC1` the figure was 13.6%; with `Cn1cccc1C(=O)N1CCC2(CC1)CN(c1ccccn1)CCO2`, -1.24%; with `CCc1ccc(NS(=O)(=O)CC2=NC(=O)n3cccc3C2=O)cc1`, -12.8%.
The same measure, in the same setting: with `CC(=O)c1ccc(OCC(=O)NC(C)CCc2ccco2)cc1` (stereo not drawn) the figure was 2.44%; with `CN(C)CC(=O)N1CCCC2(CCC(=O)N(CCc3c[nH]cn3)C2)C1` (stereo not drawn), 16.1%.
As to `N#Cc1cccc(S(=O)(=O)N2CCCCC2CCN2CCCC2=O)c1` (stereo not drawn), the Percent Effect was 11.1%.
Consider `O=C(NCC(O)c1ccc(F)c(F)c1)c1cccnc1O` (stereo not drawn), for which the Percent Effect turned out to be 21%.
Regarding `Cc1cccc(CN2C(=O)CC[C@@H]3[C@H]2CCN3Cc2ccc(C)s2)n1`, the Percent Effect was -3.85%.
On the same count and under the same terms, to `CC(=O)N1CC[C@H]2OCC[C@@]2(C(=O)NCc2ccco2)C1` belongs 5%; to `CSC(C)(C)CNC(=O)NC1CCN(C)CC1`, 6.17%; to `CN(Cc1ncc(-c2ccccc2)o1)CC1CCCN1c1cccnn1` (stereo not drawn), 9.41%.
The same measure, in the same setting: with `Cc1noc([C@H]2C[C@@H]3CCN(CC4CC4)C[C@H]3O2)n1` the figure was 3.85%.
Consider `O=C(O)c1cc2c(nc1O)CC(c1cccc(Cl)c1)CC2=O` (stereo not drawn), for which the Percent Effect was found to be 2.56%.
Still for that read-out and setting: with `COCCCC(=O)NS(=O)(=O)c1ccc2c(c1)OCCCO2` the figure was -1.24%.
On the same count and under the same terms, to `Cc1nn(C)c(Cl)c1CNCc1cccnc1N1CCOCC1` belongs 18.2%.
On the same count and under the same terms, with `CN(Cc1ccc(F)cc1)CC1(O)CCCN(CC(C)(C)C)C1=O` (stereo not drawn) the figure was -2.56%; with `CN(CC(=O)N1CCC(Oc2ccccc2)CC1)c1cnccn1`, 25.6%.
Take `CC(=O)N1CCn2c(COCc3csc(C)n3)cnc2C1C` (stereo not drawn): the Percent Effect was 15%.
On the same count and under the same terms, with `Cc1cc(C)c(CNC(=O)N2CCCC2C(N)=O)c(=O)[nH]1` (stereo not drawn) the figure was 12.7%.
Same read-out and setting: with `Cc1ccc(N2CCCC(NCC(=O)NCC3CC3)C2)nn1` (stereo not drawn) the figure was 15.2%; with `O=C1CC(c2ccc(F)c(F)c2)c2snc(C(=O)O)c2N1` (stereo not drawn), -5.13%; with `Cc1nc(-c2ccccc2)sc1C(=O)NCCNc1ncccn1`, 11.1%.
The same measure, in the same setting: with `CNS(=O)(=O)c1cccc(CNC(=O)c2c(C)nn(C)c2C)c1` the figure was 2.53%.
With `Clc1ccc(CN2CCCC(Cn3cncn3)C2)c2ncccc12` (stereo not drawn), the Percent Effect was 3.7%.
For `CCN(CC)Cc1cn2c(n1)CN(C(=O)c1cnccn1)CC2`, the Percent Effect stood at 7.69%.
Same read-out and setting: to `CN(C)C(=O)[C@H]1C[C@@H]2CN(S(=O)(=O)Cc3ccccc3)C[C@H]1O2` belongs 11.5%; to `CCc1nc(C2CCCN(C(=O)c3cccc4cn[nH]c34)C2)no1` (stereo not drawn), 1.22%; to `CC(C(=O)NCCOc1ccc2c(c1)OCO2)n1cncn1` (stereo not drawn), 13.9%.
For the compound `CC(C)OCCCNC(=O)CN1CCC(N2CCN(C)C2=O)CC1`, the Percent Effect came out at 8.86%.
`CN(C)c1nc2c(c(=O)[nH]1)CCN(C(=O)c1cccc3nccnc13)C2`: the Percent Effect amounted to 16.1%.

For a further experiment, the target named is Chromo domain-containing protein 1 (Saccharomyces cerevisiae (strain ATCC 204508 / S288c) (Baker's yeast)) (UniProt P32657). Put plainly: ScCHD-1 Enzyme Inhibition Assay. It is filed as functional. More on the design: scale not given: in the data most compounds retested in dose-response had high values. As to conditions: 30 µM.
Chain of Chromo domain-containing protein 1 (Saccharomyces cerevisiae (strain ATCC 204508 / S288c) (Baker's yeast)) (P32657 whole entry, the tested form may be a part): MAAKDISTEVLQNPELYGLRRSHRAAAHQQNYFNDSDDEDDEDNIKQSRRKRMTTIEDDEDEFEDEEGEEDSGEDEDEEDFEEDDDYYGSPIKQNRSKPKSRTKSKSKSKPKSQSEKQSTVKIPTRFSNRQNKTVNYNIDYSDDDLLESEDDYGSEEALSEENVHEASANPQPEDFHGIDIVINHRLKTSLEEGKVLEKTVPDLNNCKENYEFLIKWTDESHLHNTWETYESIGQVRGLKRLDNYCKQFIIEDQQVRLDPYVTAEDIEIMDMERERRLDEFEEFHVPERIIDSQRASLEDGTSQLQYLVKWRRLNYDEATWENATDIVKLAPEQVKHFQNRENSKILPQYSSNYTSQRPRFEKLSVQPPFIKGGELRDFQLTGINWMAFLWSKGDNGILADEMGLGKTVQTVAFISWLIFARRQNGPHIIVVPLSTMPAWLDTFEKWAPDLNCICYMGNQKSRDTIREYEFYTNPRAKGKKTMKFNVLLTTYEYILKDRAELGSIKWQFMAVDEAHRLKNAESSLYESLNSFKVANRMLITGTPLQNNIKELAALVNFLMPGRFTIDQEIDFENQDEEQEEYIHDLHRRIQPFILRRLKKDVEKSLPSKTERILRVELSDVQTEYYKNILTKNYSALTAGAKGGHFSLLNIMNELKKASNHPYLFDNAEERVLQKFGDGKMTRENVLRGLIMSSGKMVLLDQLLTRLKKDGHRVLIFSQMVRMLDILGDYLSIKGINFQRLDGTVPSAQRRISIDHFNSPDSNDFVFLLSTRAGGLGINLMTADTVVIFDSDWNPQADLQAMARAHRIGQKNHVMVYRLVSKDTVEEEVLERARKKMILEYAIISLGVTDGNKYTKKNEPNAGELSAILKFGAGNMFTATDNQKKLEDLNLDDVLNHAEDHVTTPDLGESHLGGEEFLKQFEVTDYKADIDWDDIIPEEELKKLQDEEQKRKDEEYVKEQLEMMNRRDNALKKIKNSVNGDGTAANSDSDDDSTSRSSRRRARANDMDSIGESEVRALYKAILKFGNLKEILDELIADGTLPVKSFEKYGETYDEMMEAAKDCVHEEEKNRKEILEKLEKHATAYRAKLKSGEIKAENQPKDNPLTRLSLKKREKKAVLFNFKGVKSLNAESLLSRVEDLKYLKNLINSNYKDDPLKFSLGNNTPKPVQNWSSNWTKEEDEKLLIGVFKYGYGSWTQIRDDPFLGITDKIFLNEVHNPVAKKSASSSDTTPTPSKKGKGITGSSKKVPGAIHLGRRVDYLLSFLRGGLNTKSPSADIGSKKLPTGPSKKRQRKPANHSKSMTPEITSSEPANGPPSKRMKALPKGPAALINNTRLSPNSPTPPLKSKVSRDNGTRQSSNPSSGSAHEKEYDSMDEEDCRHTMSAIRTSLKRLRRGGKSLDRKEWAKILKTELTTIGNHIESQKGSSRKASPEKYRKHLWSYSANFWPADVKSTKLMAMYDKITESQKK
Turning to `Cc1nc(C2CCCN2CC(=O)N(Cc2ccsc2)C2CC2)no1` (stereo not drawn), the Percent Effect is -5.35%.
Same read-out and setting: with `CC(C)S(=O)(=O)N1CCC(c2cc3n(n2)[C@@H](C(F)(F)F)C[C@@H](C)N3)C1` (stereo partly drawn) the figure was -0.108%.
On the same count and under the same terms, to `O=C(CSCC1CC1)N1CCCC(c2nccn2Cc2ccncc2)C1` (stereo not drawn) belongs -2.97%.
On the same count and under the same terms, to `CC(=O)N1CCCN(c2nccc(-c3cn(C)nc3C)n2)CC1` belongs -7.43%.
As to `COc1ccc(C2CCCN2S(=O)(=O)N(C)CC(C)C)cc1` (stereo not drawn), the Percent Effect was -2.11%.
For `Cc1cccc2[nH]c(C3CCN(C(=O)c4ccnn4C)CC3)nc12`, the Percent Effect was -3.54%.
Turning to `Cc1nc(CN2CCc3nn(C(C)C)c(=O)cc3C2)oc1C`, the Percent Effect is 2.02%.
The same measure, in the same setting: to `COc1cc(CNC(=O)NCc2c(C)cc(C)[nH]c2=O)ccc1C` belongs -9.57%; to `Fc1cccc(-c2nc(CN3CCOC(Cn4cccn4)C3)co2)c1` (stereo not drawn), -3.05%.
The same measure, in the same setting: with `O=C([C@@H]1CC[C@@H]2[C@@H](CCN2Cc2ccoc2)O1)N1CCCC1` the figure was -3.6%; with `Cn1cccc1C(=O)N1CCC2(CC1)CN(c1ccccn1)CCO2`, -2.89%.
For the compound `CCc1ccc(NS(=O)(=O)CC2=NC(=O)n3cccc3C2=O)cc1`, the Percent Effect was 3.49%.
As to `CC(=O)c1ccc(OCC(=O)NC(C)CCc2ccco2)cc1` (stereo not drawn), the Percent Effect was -1.85%.
The same measure, in the same setting: to `CN(C)CC(=O)N1CCCC2(CCC(=O)N(CCc3c[nH]cn3)C2)C1` (stereo not drawn) belongs -1.67%; to `N#Cc1cccc(S(=O)(=O)N2CCCCC2CCN2CCCC2=O)c1` (stereo not drawn), -4.06%.
The same measure, in the same setting: with `O=C(NCC(O)c1ccc(F)c(F)c1)c1cccnc1O` (stereo not drawn) the figure was -4.53%; with `Cc1cccc(CN2C(=O)CC[C@@H]3[C@H]2CCN3Cc2ccc(C)s2)n1`, 2.14%; with `CC(=O)N1CC[C@H]2OCC[C@@]2(C(=O)NCc2ccco2)C1`, -6.83%.
On the same count and under the same terms, to `CSC(C)(C)CNC(=O)NC1CCN(C)CC1` belongs -2.97%; to `CN(Cc1ncc(-c2ccccc2)o1)CC1CCCN1c1cccnn1` (stereo not drawn), -9.3%.
In the case of `Cc1noc([C@H]2C[C@@H]3CCN(CC4CC4)C[C@H]3O2)n1`, the Percent Effect is -3.28%.
On the same count and under the same terms, with `O=C(O)c1cc2c(nc1O)CC(c1cccc(Cl)c1)CC2=O` (stereo not drawn) the figure was -9.15%; with `COCCCC(=O)NS(=O)(=O)c1ccc2c(c1)OCCCO2`, 4.1%; with `Cc1nn(C)c(Cl)c1CNCc1cccnc1N1CCOCC1`, -6.81%.
As to `CN(Cc1ccc(F)cc1)CC1(O)CCCN(CC(C)(C)C)C1=O` (stereo not drawn), the Percent Effect amounted to 0.558%.
As for `CN(CC(=O)N1CCC(Oc2ccccc2)CC1)c1cnccn1`, the Percent Effect was -8.13%.
The same measure, in the same setting: with `CC(=O)N1CCn2c(COCc3csc(C)n3)cnc2C1C` (stereo not drawn) the figure was -9.91%; with `Cc1cc(C)c(CNC(=O)N2CCCC2C(N)=O)c(=O)[nH]1` (stereo not drawn), -14.7%.
Regarding `Cc1ccc(N2CCCC(NCC(=O)NCC3CC3)C2)nn1` (stereo not drawn), the Percent Effect was -25.7%.
Still for that read-out and setting: to `O=C1CC(c2ccc(F)c(F)c2)c2snc(C(=O)O)c2N1` (stereo not drawn) belongs -4.62%; to `Cc1nc(-c2ccccc2)sc1C(=O)NCCNc1ncccn1`, 5.7%.
Same read-out and setting: with `CNS(=O)(=O)c1cccc(CNC(=O)c2c(C)nn(C)c2C)c1` the figure was -12.7%; with `Clc1ccc(CN2CCCC(Cn3cncn3)C2)c2ncccc12` (stereo not drawn), 3.92%.
The same measure, in the same setting: to `CCN(CC)Cc1cn2c(n1)CN(C(=O)c1cnccn1)CC2` belongs 0.514%; to `CN(C)C(=O)[C@H]1C[C@@H]2CN(S(=O)(=O)Cc3ccccc3)C[C@H]1O2`, -6.01%; to `CCc1nc(C2CCCN(C(=O)c3cccc4cn[nH]c34)C2)no1` (stereo not drawn), 3.58%.
Take `CC(C(=O)NCCOc1ccc2c(c1)OCO2)n1cncn1` (stereo not drawn): the Percent Effect was -2.77%.
Same read-out and setting: to `CC(C)OCCCNC(=O)CN1CCC(N2CCN(C)C2=O)CC1` belongs -6.17%; to `CN(C)c1nc2c(c(=O)[nH]1)CCN(C(=O)c1cccc3nccnc13)C2`, -3.03%.
